# HSF1 inhib = HSF1 inhibition; NIH3T3-HGL HSE-luciferase, MG132-induced, luminescence 8 h; hits give low values; activity change, negative = inhibition, % at 7.5 µM (by protocol); hit rate 0.77% among 300,000; AID 2098;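 active means more than half of replicate wells show activity change below -50%, luminescence cut by over half; inconclusive means some wells, but at most half, below -50%; inactive means no replicate well below -50%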;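 further: luciferase reports HSF-1 transcriptional activity via heat shock element; 0% = median of DMSO wells and -100% = zero luminescence signal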
# HSF-1 act = increases HSF-1 driven luciferase reporter signal | NIH3T3-HGL HSF-1 luciferase reporter, MG132, 8 h; 100% = twice DMSO control signal | activation, % at 9 µM | hit rate 1.7% among 300,000;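 active means mean replicate activation of at least 50% with a set share of replicates each reaching 50%; inconclusive means only one of those two conditions met; inactive means mean below 50% and too few replicates reaching it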;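 further: 0% = median of the neutral control wells and 100% = twice that signal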
# esBAF inh = blocks esBAF chromatin remodeling in mouse ES cells; Bmi1-luciferase knock-in reporter, 24 h; 100% = twice the neutral-well signal; hit rate 2% among 350,000; reporter increase, % at 12.5 µM; in the data active means activation above about 40%; inconclusive means no clear call, values can overlap the other calls;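 further: 0% = median of the plate's neutral control wells and 100% = double that signal; a rise in the Bmi1 reporter signal indicates esBAF inhibition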
# Vif inh = HIV Vif inhibition. hit rate 0.35% among 340,000. HEK293T cells, Vif self-association by quenched fluorescence, imaging, 24 h. inhibition, % at 7.49 µM; in the data active means inhibition above about 50%, passing the limit was not always enough; inconclusive means no clear call, values can overlap the other calls; inactive means below about 31%
# Numbers without * were called inactive; ? = inconclusive; . = not tested or not shown. Rows were chosen to be rich in hits. Some 3.4% of all compounds tested hit in one or more screens of this group.
SMILES,HSF1 inhib,HSF-1 act,esBAF inh,Vif inh
C[C@H]1CN([C@@H](C)CO)C(=O)c2cc(-c3ccccc3)cnc2O[C@@H]1CN(C)C(=O)NC1CCCC1,.,.,-3.8,.
Cc1ccc(S(=O)(=O)NCC[C@H]2CC[C@@H](NC(=O)Nc3cccc(F)c3)[C@H](CO)O2)cc1,.,.,4.3,.
C[C@@H]1CN([C@@H](C)CO)C(=O)Cc2cc(NS(=O)(=O)c3ccc(Cl)cc3)ccc2O[C@@H]1CN(C)S(=O)(=O)c1ccc(F)cc1,.,.,4.2,.
COc1ccccc1C1=NOC(C)(c2sc(-c3ccc(Cl)cc3)nc2C)C1 (configuration not stated),11.5,8.3,42.8*,-2.1
C[C@@H](NC(=O)C[C@@H]1C=C[C@@H](NC(=O)Nc2ccc3c(c2)OCO3)[C@H](CO)O1)c1ccccc1,.,.,4.3,.
CCC(c1nnc(SCc2nc3ccccc3s2)n1Cc1ccccc1)N(C)C (configuration not stated),8.4,16.9,69.9*,.
O=C(Nc1nc2cc3c(cc2s1)OCCO3)C1=COCCO1,-66.1*,-75.0,-85.0,0.2
Cc1ccc2c(CN(C)Cc3cccc(F)c3)cc(=O)oc2c1C,18.3,30.0,49.7*,-7.2
C[C@@H]1CN([C@H](C)CO)C(=O)CCCn2cc(nn2)CO[C@@H]1CN(C)Cc1cccnc1,.,.,-1.2,.
O=c1c2ccccc2nc2sc(Nc3cccc(Cl)c3)nn12,.,.,46.1*,-2.8
Cc1cc(C(=O)COC(=O)c2n[nH]c3ccccc23)c(C)n1CC1CCCO1 (configuration not stated),-80.5*,-83.5,-22.6,.
C[C@@H]1CCCCO[C@@H](CN(C)S(=O)(=O)c2cccs2)[C@H](C)CN([C@@H](C)CO)C(=O)c2cc(NS(C)(=O)=O)ccc2O1,.,.,0.5,.
CCOC(=O)C1(Cc2cccc(Cl)c2)CCCN(C(=O)c2cc(C)on2)C1 (configuration not stated),4.7,29.2,52.9*,-10.1
CO[C@H]1CN(C)C(=O)c2cc(NC(C)=O)ccc2OC[C@@H](C)N(Cc2ccc(F)cc2)C[C@@H]1C,.,.,0.5,.
C[C@@H]1CN([C@H](C)CO)C(=O)c2cc(NS(=O)(=O)c3cccs3)ccc2O[C@@H]1CN(C)S(=O)(=O)c1cn(C)cn1,.,.,-3.0,.
COc1ccc(OC)c2nc(-c3ccc4c(c3)OCO4)ccc12,27.5,53.5*,-6.4,-4.5
CC(C)(C)OC(=O)N1CCN(C(=O)c2[nH]cnc2C(=O)NCc2ccccc2)CC1,.,.,6.9,4.0
Cn1cccc1C(=O)C(=O)Nc1ccc(F)c(F)c1,22.9,62.7*,45.6*,-5.0
CCNC(=O)C[C@H]1CC[C@@H]2[C@H](COc3ccc(NC(=O)Nc4cccc(OC)c4)cc3C(=O)N2C)O1,.,.,-2.5,.
COc1cc(N)ccc1C(=O)O,-59.6*,-61.8,37.6,-4.5
CC(=C\c1ccccc1)/C=C1/SC(=S)N(CCC(=O)Nc2ccccn2)C1=O,-91.2*,-92.7,.,.
O=C(NCCc1ccccc1)c1c[nH]c2c(F)cccc2c1=O,10.8,4.8,38.1,-5.2
COc1cccc(OCc2cc(C(=O)N(Cc3nccn3C)C(C)C)no2)c1,1.8,0.8,3.3,-4.0
Cc1ccc(COn2c(-c3ccc(Cl)cc3)nc3ccc([N+](=O)[O-])cc32)cc1,-2.2,-4.5,53.7*,-19.6
O=C(N/N=C/c1ccc2c(c1)OCO2)c1ccccn1,1.3,22.7,-60.5,15.5
SMILES,HSF1 inhib,HSF-1 act,esBAF inh,Vif inh
COCCn1c(C)cc(C(=O)COC(=O)c2ccccc2Br)c1C,-90.1*,-91.0,-80.2,0.4
CCOc1ccc(Nc2nc(-c3cccnc3)cs2)cc1,4.7,-5.6,50.3*,-1.9
COc1ccc(/C=C/C(=O)c2ccc[nH]2)c(OC)c1OC,16.8,15.3,46.7*,0.1
c1ccc(CN=C2NN=C(c3ccccc3)CS2)cc1,16.2,22.1,45.8*,-2.0
CCCSc1nnc(CNS(=O)(=O)c2ccc(C)cc2)n1C,-61.1*,-65.9,-5.2,2.9
CC(C)NC(=O)N(C)C[C@@H]1Oc2c(NS(C)(=O)=O)cccc2C(=O)N([C@H](C)CO)C[C@@H]1C,.,.,1.1,.
Cc1cc(C(=O)Cn2nc(C(=O)O)c3ccccc3c2=O)c(C)n1CC(F)(F)F,-13.4,-9.9,43.6*,-0.8
O=C1C=CC(=O)N1c1ccc(Sc2ccc([N+](=O)[O-])cc2)cc1,41.5,81.9*,.,.
Cc1ccsc1/C=N/NC(=O)c1ccc2ccccc2c1,8.6,37.0,.,12.8

# Source: PubChem
